Bioassay records as filed in PubChem.
PGC1a acetyl inh: PGC1a acetylation modulation, inhibitor mode; AID 651687; U2OS PGC1a acetylation, AlphaScreen anti-acetyl-lysine; with virally co-expressed GCN5 acetyltransferase; 350,000 tested, 0.17% active; inhibition, % at 15.6 µM;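 active = every replicate shows inhibition of at least 40%; inconclusive = mean inhibition at least 40% but some replicate below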
rRNA inh HTS: selective bacterial rRNA inhibition in E. coli. E. coli WT GFP vs humanized-ribosome RFP mutants, fluorescence, 24 h; hits give low values; DMSO median 0, no signal -100. GFP signal change (wild-type ribosome), % (test concentration not listed). 350,000 tested, 1.6% active. AID 720706;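 active = significant combined selectivity score with lowered wild-type GFP, culture density cut under 30%, mutant RFP and density less affected; inactive = any of these conditions unmet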
GSIS activator: primary screen for activators of insulin secretion dependent on glucose, INS-1E cells, GLuc reporter luminescence. 370,000 tested, 0.61% active. AID 743287. activation, % at 16.6 µM. INS-1E GLuc reporter insulin secretion, 2-3 h;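 active = lowest replicate activation of at least 40%, so every replicate reaches that level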
DENV2 CPE: protects cells from dengue virus 2 cytopathic effect | DENV2-infected cells, cytopathic effect rescue, plate reader | CPE inhibition, % at 9.99 µM | 350,000 tested, 1.7% active; in the data active = CPE inhibition above about 20%, passing the limit was not always enough; inconclusive = no clear call, values can overlap the other calls; tested in BHK-21 cells
ERAP1 inh: ERAP1 (human) enzyme inhibition | Q9NZ08 | 340,000 tested, 0.15% active | inhibition, % at 10.7 µM | recombinant ERAP1, Leu-AMC fluorescence, 60 min;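 active = mean replicate inhibition of at least 30%, or all replicates individually reaching that 30% level; inactive = mean below 30% and not every replicate reaching it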
Target sequence (Q9NZ08 whole entry, looked up): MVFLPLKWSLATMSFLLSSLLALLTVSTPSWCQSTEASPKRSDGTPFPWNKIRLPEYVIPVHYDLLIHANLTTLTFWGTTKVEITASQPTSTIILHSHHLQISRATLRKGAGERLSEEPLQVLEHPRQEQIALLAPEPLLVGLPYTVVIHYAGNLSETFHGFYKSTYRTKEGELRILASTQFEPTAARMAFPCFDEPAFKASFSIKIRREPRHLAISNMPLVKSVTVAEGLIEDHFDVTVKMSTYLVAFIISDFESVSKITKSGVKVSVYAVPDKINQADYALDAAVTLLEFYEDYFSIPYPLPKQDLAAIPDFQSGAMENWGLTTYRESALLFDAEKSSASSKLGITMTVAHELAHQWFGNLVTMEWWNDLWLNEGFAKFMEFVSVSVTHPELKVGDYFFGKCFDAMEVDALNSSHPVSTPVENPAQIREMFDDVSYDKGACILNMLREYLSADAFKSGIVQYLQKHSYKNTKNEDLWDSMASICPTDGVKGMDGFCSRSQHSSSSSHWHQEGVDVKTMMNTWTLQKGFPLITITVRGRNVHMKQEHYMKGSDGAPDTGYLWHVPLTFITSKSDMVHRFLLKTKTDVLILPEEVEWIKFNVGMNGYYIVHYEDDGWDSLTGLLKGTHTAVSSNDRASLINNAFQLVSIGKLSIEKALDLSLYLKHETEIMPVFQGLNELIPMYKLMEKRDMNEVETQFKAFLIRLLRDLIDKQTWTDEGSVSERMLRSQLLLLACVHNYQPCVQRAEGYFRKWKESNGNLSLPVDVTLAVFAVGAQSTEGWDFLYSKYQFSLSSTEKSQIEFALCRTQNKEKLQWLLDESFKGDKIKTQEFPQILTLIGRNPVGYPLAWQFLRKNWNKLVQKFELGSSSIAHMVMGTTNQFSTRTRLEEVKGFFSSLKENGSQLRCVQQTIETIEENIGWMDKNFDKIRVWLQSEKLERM
CaV13 FRET inh: Disruptors of the CACNA1D IQ motif to Ca2+-dependent inactivation inhibitor domain association, primary screening, Förster resonance energy transfer in intact living …; inhibition, % at 12.3 µM; HEK cells, CFP/YFP FRET ICDI-IQ, plate reader, 10 min; percent FRET-ratio fall versus neutral wells; 340,000 tested, 0.098% active;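 active = mean replicate inhibition of at least 30% and at least 1% of replicates passing that level; inconclusive = only one of the two criteria is met; inactive = neither criterion is met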
HepG2 cytotox: kills or reduces viability of HepG2 cells. shares compounds with rRNA inh HTS. ATP luminescence, 72 h. activity change, negative = cytotoxicity, unspecified at 26 µM. 30 tested, under 10 active. AID 743480;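 active = compounds whose fitted half-maximal signal-loss concentration is at most twice their highest valid dose; inconclusive = flat curve with 30 to 70% signal loss, or poor fit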
AID977621: wild-type E. coli growth inhibition versus H69 humanized strain – H69 mutant RFP, wild-type GFP, cherry-pick, dose response. 1,900 tested, under 10 active. shares compounds with rRNA inh HTS. fluorescence, 24 h. AID 977621. activity change, negative = inhibition at 50 µM;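 active = Wild-type ribosome reporter drop at least double the humanized mutant ribosome reporter drop, growth loss under a set limit; inconclusive = no clear call, values can overlap the other calls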;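 also: wild-type GFP and H69 mutant RFP strains grown together 50/50 in each well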
AID977628: E. coli growth inhibition, wild-type GFP versus h24 humanized RFP strain, dose response, h24 mutant RFP vs wild-type GFP, cherry-pick | shares compounds with rRNA inh HTS | E. coli WT GFP strain growth, fluorescence, 24 h | activity change, negative = inhibition at 50 µM | 1,900 tested, under 10 active | AID 977628;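 active = compound lowering the normal-ribosome reporter at least twice as much as the humanized-ribosome reporter, growth loss under a set limit; inconclusive = no clear call, values can overlap the other calls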;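 also: wild-type GFP and h24 humanized RFP strains co-cultured 1 to 1 per well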
Numbers stand for hits; . = inactive; ? = inconclusive; / = no result given; ! = repeats disagree. An excerpt weighted towards active compounds, which were near 3.2% of everything screened.

SMILES	PGC1a acetyl inh	rRNA inh HTS	GSIS activator	DENV2 CPE	ERAP1 inh	CaV13 FRET inh	AID977621	AID977628	others
CCCNC(=O)N1C[C@@H](C)[C@@H](OC)CN(C)C(=O)c2ccc(NC(=O)CCC)cc2OC[C@@H]1C	.	.	.	.	.	/	/	/
CCOc1ccc(Oc2ccc(NC(=O)[C@@H](NC(N)=O)[C@@H](C)CC)cc2)cc1	.	.	.	.	.	.	/	/
COc1ccccc1NC(=O)CSc1nccn1Cc1ccc(F)cc1	.	-23.6	.	?	.	.	.	/
C[C@H]1CN([C@@H](C)CO)C(=O)CCCn2nncc2CO[C@@H]1CN(C)Cc1ccccc1C(F)(F)F	.	-18!	.	.	.	.	.	?
CCNC(=S)N(CCc1c(C)[nH]c2ccc(C)cc12)Cc1cccnc1	.	.	.	.	.	.	/	/
O=C(COC(=O)Cc1ccccc1F)Nc1ccc(Cl)cn1	.	-18	.	?	.	.	.	?
Cc1ccc(CSCC(=O)Nc2ccccc2F)cc1	.	-23	.	?	.	.	.	?
O=c1[nH]nc(SCc2ccccc2)n1C1CC2C=CC1C2 (stereo unspecified)	/	-35	.	.	.	.	.	?
Clc1ccc(Nc2nc(-c3ccncc3)cs2)cc1	.	/	/	/	/	/	/	/
CCNC(=O)NC1c2ccccc2CSc2ccccc21 (stereo unspecified)	.	.	.	.	/	.	/	/
CCC(=O)N1C[C@@H](C)[C@H](OC)CN(C)C(=O)c2ccc(NC(=O)c3cc(C)on3)cc2OC[C@@H]1C	.	.	.	/	/	/	/	/
O=S(=O)(Cc1ccco1)Cc1nc(-c2ccc(Cl)cc2)cs1	.	-33.8	.	.	.	.	.	.
CCCNC(=O)N1[C@H](C#N)[C@H](c2ccc(-c3cccnc3)cc2)[C@@H]1CO	.	.	.	.	.	/	/	/
COCC#Cc1ccc2c(c1)O[C@H](CN(C)C(=O)c1ccccc1)[C@@H](C)CN([C@H](C)CO)S2(=O)=O	.	-19!	.	.	.	.	.	.
O=C(C[C@H]1CC[C@@H]2[C@H](COC[C@H](O)CN2Cc2cccc(Cl)c2)O1)N1CCOCC1	.	.	.	.	.	/	/	/
C[C@@H]1CCCCO[C@@H](CN(C)C(=O)Cc2ccccc2)[C@H](C)CN([C@H](C)CO)C(=O)c2cc(NS(=O)(=O)c3cn(C)cn3)ccc2O1	.	.	.	.	.	/	/	/
COCCNC(=O)C[C@H]1CC[C@H]2[C@@H](COc3ccc(NC(=O)C4CCOCC4)cc3C(=O)N2C)O1	.	.	.	.	.	/	/	/
O=[N+]([O-])c1ccc(/C=C/c2ccc3cccc([N+](=O)[O-])c3n2)cc1	/	-18	.	?	.	.	.	.
CCCNC(=O)N1[C@@H]2CN(C(=O)c3ccccc3)c3ccccc3[C@@H]2[C@@H]1CO	.	.	.	/	/	/	/	/
O=C(C[n+]1ccc(Cc2ccccc2)cc1)Nc1ccc([N+](=O)[O-])cc1Cl	/	-31	.	.	.	.	.	.
COc1ccc(CC(=O)NC(C)c2ccc3ccccc3c2)cc1 (stereo unspecified)	.	-23	.	.	/	.	/	?
CC(=O)Oc1ccc(N(C(C)=O)S(=O)(=O)c2ccc(Cl)cc2)c2ccccc12	.	-23	.	.	.	.	.	?
C[C@H](CO)N1C[C@H](C)[C@H](CN(C)C(=O)NC2CCCCC2)Oc2ccc(NS(C)(=O)=O)cc2C1=O	.	.	.	.	.	/	/	/
c1coc(-c2cnc3ccccc3n2)c1	.	.	/	.	.	.	/	/
CCC(C(=O)NC1CCCC1)n1c(-c2ccnc3ccccc23)nc2ccccc21 (stereo unspecified)	/	-13.7	.	.	.	.	.	.
SMILES	PGC1a acetyl inh	rRNA inh HTS	GSIS activator	DENV2 CPE	ERAP1 inh	CaV13 FRET inh	AID977621	AID977628	others
CO[C@H]1CN(C)C(=O)c2cc(NS(=O)(=O)CC(F)(F)F)ccc2OC[C@@H](C)N(Cc2ccccn2)C[C@@H]1C	.	.	.	.	.	/	/	/
CO[C@@H]1CN(C)C(=O)c2cc(NS(=O)(=O)c3ccccc3)ccc2OC[C@H](C)NC[C@@H]1C	.	.	.	.	.	/	/	/
CC(=O)Nc1cccc(OCCCOc2cccc([N+](=O)[O-])c2)c1	/	-5.5	/	.	.	.	.	.
Cc1onc(-c2ccccc2)c1C(=O)Oc1ccccc1	.	-29	.	.	.	.	.	.
Cc1ccc(NC(=S)Nc2ccc3cn[nH]c3c2)cc1C	/	/	.	/	/	.	/	/
COc1ccc(CNC(=O)c2nc(S(=O)(=O)Cc3ccccc3)ncc2Cl)cc1	.	-16.2	59.1	.	.	.	.	.
COc1ccc(CNC(=O)Cn2nc([N+](=O)[O-])cc2C)cc1	.	.	.	.	.	.	/	/
C[C@@H]1CN([C@@H](C)CO)C(=O)c2cc(C#CCN(C)C)cnc2O[C@@H]1CN(C)Cc1ccc(F)cc1	.	.	.	.	.	/	/	/
C[C@@H]1CN([C@H](C)CO)C(=O)c2cc(/C=C/c3ccccc3)cnc2O[C@@H]1CN(C)C(=O)c1cnccn1	.	.	.	.	.	/	/	/
CCCC#Cc1ccc2c(c1)O[C@@H](CN(C)C(=O)NC(C)C)[C@H](C)CN([C@@H](C)CO)S2(=O)=O	/	.	.	.	.	/	/	/
COc1ccc(CNC(=O)CSCc2c(F)cccc2Cl)cc1	.	-27	.	.	/	.	.	/
COc1cc2ccccc2cc1C(=O)NC1CCCCC1	.	-28	.	.	.	.	.	.
COc1ccc(C2CC(c3ccc(Br)cc3)=NN2C(=O)CN2CCCC2)cc1 (stereo unspecified)	/	-19.2	.	.	.	.	.	?
C[C@H]1CN([C@@H](C)CO)C(=O)c2cc(NC(=O)Cc3ccccc3)ccc2O[C@H]1CN(C)CC1CCCCC1	.	.	.	.	.	/	/	/
CCOC(=O)Cc1csc(SCC(=O)Nc2cc(C)ccc2OC)n1	/	-24	.	.	.	.	/	?
CC(=O)Oc1ccc(N(C(C)=O)S(=O)(=O)c2ccc(C)cc2)c2ccccc12	/	-25	/	.	.	.	.	/
O=C(Nc1cc(F)ccc1F)N1CCCCN2[C@@H](CO)[C@H](c3ccc(-c4ccncc4)cc3)[C@@H]2C1	.	-19	.	.	.	/	.	/
